# Source: PubChem BioAssay
# KB-3-1 tox = KB-3-1 parental cell cytotoxicity; Potency, µM (highest dose often 46.1 µM), actives largely listed as cytotoxic; AID 1347075; actives 1.4% (n = 400,000); KB-3-1 viability, CellTiter-Glo ATP luminescence, 72 h; also: nearly all actives have a fitted effect of over 60% in size
#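 Parental KB-3-1 viability, qHTS format: 72 h compound exposure, 37 °C; CellTiter-Glo; media-only wells and DMSO plates as controls; concentration-effect fits on corrected data.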
# KB-V1 MDR tox = kills drug-selected multidrug resistant KB-V1 cells; AID 1347076; KB-V1 MDR cells viability, CellTiter-Glo, 72 h; actives 3.4% (n = 400,000); Potency, µM (top dose mostly 46.1 µM), hits mostly cytotoxic; also: nearly all actives have a fitted effect of over 60% in size
#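 Potencies derive from concentration-effect curves fitted to normalized luminescence (CellTiter-Glo) of KB-V1 cells treated for 72 h at 37 degrees C in phenol-red-free DMEM containing 10% FBS.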
# HT1080 IDH1KD tx = kills HT-1080 cells with IDH1 knockdown; HT-1080 IDH1 knockdown viability, ATP luminescence, 48 h; Potency, µM (highest dose often 46.1 µM), inactives show at the top dose activity, negative = toxicity, most hits filed as cytotoxic; actives 2% (n = 360,000); AID 686971;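 also: 0% = DMSO wells and -100% = cell-free medium wells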
#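 After a 2 h attachment period, IDH1KD HT-1080 cells took pin-transferred compound for 48 h at 37 °C; ATP-based luminescence after 10 min room-temperature reagent incubation reported viability.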
# TDP1 cell CPT = growth inhibition of DT40 Tdp1-/-;hTDP1 cells with camptothecin (screen for TDP1 inhibitors); chicken DT40 Tdp1-/-;hTDP1 cells + 20 nM CPT, ATP luminescence, 48 h; Potency, µM (highest dose often 46.2 µM), without a hit: at the highest dose activity change, negative = growth inhibition, hits mostly inhibitors; actives 12% (n = 420,000); AID 686979; also: nearly all actives have a fitted effect of over 55% in size
#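 Chicken DT40 Tdp1-/- cells stably complemented with human TDP1 were seeded at 400 cells/well in medium containing 20 nM camptothecin, exposed to pin-transferred compounds, and grown at 37 °C for at least 48 hr. Viability was read as ATP luminescence.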
# TDP1 cell noCPT = qHTS for Inhibitors of human tyrosyl-DNA phosphodiesterase 1 (TDP1): qHTS in cells in absence of CPT. DT40 Tdp1-/- hTDP1 cells, no CPT, ATP luminescence, 48 h. Potency, µM (doses to about 46.2 µM), inactives show top-dose activity change, negative = growth inhibition, hits mostly inhibitors. actives 15% (n = 420,000). AID 686978, 2013; also: nearly all actives have a fitted effect of over 55% in size
#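 Seeded 400 DT40-hTDP1 cells/well (vehicle DMSO, no 20 nM CPT); pinned compounds; ≥48 hr at 37 °C; CellTiter-Glo luminescence as viability measure.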
# HT1080NT lethal = kills 2HG-producing HT-1080-NT fibrosarcoma cells; AID 686970; HT-1080-NT fibrosarcoma viability, CellTiter-Glo ATP luminescence, 48 h; Potency, µM (highest dose often 46.1 µM), for the others: top-dose activity, negative = less viability, most hits filed as cytotoxic; actives 1.6% (n = 360,000);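 also: NT is the 2HG producing partner of a matched IDH1 knockdown line; 0% = DMSO-treated cells and -100% = media-only wells without cells; nearly all actives have a fitted effect of over 55% in size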
#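 Viability of the 2HG-overproducing fibrosarcoma line after 48 hours of compound exposure at 37 degrees C was determined by luminescence with CellTiter-Glo, and concentration-effect curves were then fitted and categorized.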
# * marks the source's active call; other numbers are inactive results; i = inactive; ? = inconclusive; / = not tested or not shown. This is a sample that favours compounds with a hit; in the whole collection about 19% have one here. Calls follow the shape of the dose curve; as a rule, active = well fitted curve in the direction sought with a large enough effect; inconclusive = small, poorly fitted or top-dose-only effect, or another doubt; inactive = no such curve, though single readings can be large; an effect the other way counts as inactive or inconclusive. Unless noted, % is scaled to controls: 0 for no effect and ±100 for the full control effect; potency is read from the fitted curve at half-maximal effect.
SMILES,KB-3-1 tox,KB-V1 MDR tox,HT1080 IDH1KD tx,TDP1 cell CPT,TDP1 cell noCPT,HT1080NT lethal
O=C(Nc1ccc2c(c1)OCCO2)C(c1ccccc1)n1c(=O)c(-c2cc3ccccc3[nH]2)nc2ccccc21 (centres undefined),i,i,?,?,?,-25%
O=C1C=C(c2ccc3cc[nH]c3c2)C[C@@H](c2ccc3c(c2)OCO3)C1,i,i,-80%,1.8µM*,10µM*,18µM*
CCN(CC)C1=NS(=O)(=O)c2cc([N+](=O)[O-])ccc21,?,?,8%,18µM*,23µM*,30%
Cc1ccc2cc(CN(CC(C)C)S(=O)(=O)c3cccc4nonc34)c(=O)[nH]c2c1,i,?,21%,-29%,-14%,8%
Cc1cccc(C)c1NC(=O)Cn1nnc(S(=O)(=O)c2ccccc2)c1N,/,/,/,-14%,-4%,/
O=C(CCC(=O)N1CCSc2ccccc21)NCc1ccccc1Cl,/,/,/,10µM*,?,/
CSc1ccc(CCNC(=O)c2c(C)oc3ncn(C)c(=O)c23)cc1,i,i,/,?,18µM*,/
O=C(Nc1ccc(N2C(=O)CCC2=O)cc1Cl)c1cccs1,i,i,23%,8%,1%,?
Cc1cc(C(=O)NCCCN2CCN(c3cc(Cl)ccc3C)CC2)n(-c2ccccc2)n1,?,?,?,10µM*,?,?
Cc1cc(C)nc(-n2nc(C)cc2NC(=O)c2cccc(S(=O)(=O)N3CCOCC3)c2)n1,i,i,12%,?,21µM*,11%
Cc1ccc(N2CCN(C(=O)c3cnn(-c4ccc(C)c(C)c4)c3C3CCNCC3)CC2)c(C)c1,?,i,/,6.5µM*,6.5µM*,/
COc1cccc(CNc2nc3cc(-c4cnn(Cc5ccccc5)c4)sc3c(=O)n2C)c1,i,i,?,?,?,-13%
O=C(CSc1ccccc1)N1CCc2ccccc21,i,i,-1%,-4%,-1%,5%
COC(=O)c1cnn(-c2ccccc2)c1-n1cccc1C=O,i,i,-3%,-14%,-19%,?
N#Cc1ccc(CN2CC3(CCN(C(=O)c4cc(C(F)(F)F)cc(C(F)(F)F)c4)CC3)C2)cc1,/,/,/,21µM*,10µM*,/
O=C(COc1ccc(F)cc1)N1CCC(Cc2ccccc2)CC1,i,i,0%,?,-15%,1%
COc1ccc(N2CCN(CCCNC(=O)C3(S(=O)(=O)c4ccc(Cl)cc4)CC3)CC2)cc1,i,9.2µM*,5%,-28%,?,2%
